Measurements from PubChem BioAssay.
The source made the active and inactive calls. No stated cut-off is given here; in the data, active means fold change permeability below about 0.7 or above about 1.3; inactive means in between. Residues, ends and D or L forms follow the SMILES beside them. *: point of attachment. Cbz = O=C(OCc1ccccc1)*

experiment: modulators of brain endothelial barrier permeability, primary screen, cell-based, FITC-avidin fluorescence, HTS (AID 1963498); details: actives lie on both sides; further: test concentration not given here

| SMILES | fold change permeability |
| --- | --- |
| Cc1cn([C@H]2C=C[C@@H](CO)O2)c(=O)[nH]c1=O | 1.2 (inactive) |
| CC(=O)C1=C(C)N(c2cccc(C(F)(F)F)c2)C(=O)N[C@@H]1c1ccc(C#N)nc1 | 1.1 (inactive) |
| O=c1cc(-c2ccc(O)cc2)oc2cc(O)cc(O)c12 | 1.2 (inactive) |
| Fc1cccc(/C=N\N=C/c2cccc(F)c2)c1 | 0.8 (inactive) |
| COc1cc2ncnc(-n3nc(-c4ccccn4)nc3N)c2cc1OC | 2 (active) |
| Cc1cc(NC2CCCCC2)nc(-n2nc(C)cc2C)n1 | 1.3 (active) |
| CCN1C(=O)C=CC1=O | 1 (inactive) |
| N[C@@H](CS(=O)O)C(=O)O | 1 (inactive) |
| O=C(O)/C=C1\CCCc2ccccc2C1O (centres undefined) | 0.8 (inactive) |
| N[C@@H](C(=O)N[C@@H]1C(=O)N2C(C(=O)O)=C(Cl)CS[C@H]12)c1ccccc1 | 0.9 (inactive) |
| CCCCN(Cc1ccccc1)C(=O)c1ccc(S(=O)(=O)Nc2ccccc2)cc1 | 1.8 (active) |
| CC(C)Cc1ccc(C(C)C(=O)O)cc1 (centres undefined) | 2 (active) |
| O=C1CCCC(=O)C1C(=O)c1ccc(C(F)(F)F)cc1[N+](=O)[O-] | 0.9 (inactive) |
| O=C1c2ccccc2C(=O)c2c(NCCc3ccc(O)cc3)ccc(NCCc3ccc(O)cc3)c21 | 1.1 (inactive) |
| CNCCCC1c2ccccc2C=Cc2ccccc21 | 1.1 (inactive) |
| Cc1cc2c(s1)Nc1ccccc1N=C2N1CCN(C)CC1 | 0.7 (active) |
| CN1C2CCCC1CC(NC(=O)c1nn(C)c3ccccc13)C2 (centres undefined) | 1.4 (active) |
| CC[C@H](NC(=O)c1c(C)c(-c2ccccc2)nc2ccccc12)c1ccccc1 | 1 (inactive) |
| O=[N+]([O-])c1ccc(-c2nc(-c3ccc(F)cc3)c(-c3ccncc3)[nH]2)cc1 | 1.4 (active) |
| CC1CCc2nc(N)c(C#N)c(-c3cccnc3)c2C1 (centres undefined) | 1 (inactive) |

| SMILES | fold change permeability |
| --- | --- |
| CC(C)(C)NCC(O)c1cc(O)cc(O)c1 (centres undefined) | 0.8 (inactive) |
| COc1ccc2c(c1)CC[C@@H]1[C@@H]2CC[C@]2(C)[C@@H](NCCCCCCN3C(=O)CCC3=O)CC[C@@H]12 | 2.2 (active) |
| O=C1Cc2c([nH]c3ccc(Br)cc23)-c2ccccc2N1 | 0.7 (active) |
| Cn1c(=O)c2c(nc(/C=C/c3cccc(Cl)c3)n2C)n(C)c1=O | 1.6 (active) |
| C[C@]12CC[C@@H]3c4ccc(O)cc4CC[C@H]3[C@@H]1[C@@H](O)[C@@H](O)[C@@H]2O | 0.8 (inactive) |
| OCCN1CCN(CC/C=C2/c3ccccc3Sc3ccc(C(F)(F)F)cc32)CC1 | 1.2 (inactive) |
| CC1CCN(CC[C@H]2CCCN2S(=O)(=O)c2cccc(O)c2)CC1 | 0.7 (active) |
| CN(C(=O)CCCOc1ccc2[nH]c(=O)ccc2c1)C1CCCCC1 | 0.9 (inactive) |
| Oc1cc(O)cc(/C=C/c2ccc(O)c(O)c2)c1 | 0.7 (active) |
| Nc1ccc(CCNc2ncnc3c2ncn3C2OC(CO)C(O)C2O)cc1 (centres undefined) | 1 (inactive) |
| Cc1cn[nH]c1 | 0.8 (inactive) |
| CC(C)[C@H](NC(=O)OCc1ccccc1)C(=O)N[C@H](C=O)Cc1ccccc1 (Cbz-Val-Phe-aldehyde) | 1.4 (active) |
| Cc1ccc(Cl)c(Nc2ccccc2C(=O)O)c1Cl | 1.3 (active) |
| COc1ccccc1OCC(O)CN1CCN(CC(=O)Nc2c(C)cccc2C)CC1 (centres undefined) | 0.8 (inactive) |
| O=c1[nH]c(=O)n([C@H]2C[C@H](O)[C@@H](CO)O2)cc1Br | 1 (inactive) |
| Nc1ncnc2c1c(-c1ccc(Oc3ccccc3)cc1)cn2C1CCCC1 | 1.6 (active) |
| O=C(Nc1ccncc1)c1cc([N+](=O)[O-])ccc1Cl | 1 (inactive) |
| N#CC(C#N)=C(N)/C(C#N)=C/c1ccc(O)cc1 | 0.7 (active) |
| CC(=O)O[C@]1(C(C)=O)CC[C@H]2[C@@H]3C=C(Cl)C4=CC(=O)[C@@H]5C[C@@H]5[C@]4(C)[C@H]3CC[C@@]21C | 1 (inactive) |
